These results are taken from PubChem BioAssay AID1347426 (Functional Genomics Laboratory (NCATS/FGL), 2020).

Screen size: about 31,000 sequences; about 1,400 (4.5%) were called active. The full list was thinned out, with actives kept by preference. Values without a mark were called inactive.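 How the source made its calls: active means median seed-adjusted z-score above 1 or below -1; inactive means the rest.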

The nature of this experiment: Novel Modifiers of Survival Motor Neuron (SMN) Protein: Gene Identification via Genome-wide siRNA Screen.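 Further: luminescence tracks full-length SMN protein made from the SMN2 reporter.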 The note with it: HEK293T SMN2-luciferase reporter, siRNA knockdown, 72 h; actives lie on both sides. The essentials:
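Luciferase signal, proportional to full-length SMN made from an SMN2 cDNA reporter in stable HEK293T cells, was read 72 h after siRNA reverse transfection. Values were expressed as MAD scores after non-targeting-control normalization and log10 conversion; seed analysis flagged off-targets.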
Turning to GCAUUGUCUCUCUUAUGUUTT against SYVN1, the median seed-adjusted z-score was -1.41 (active). The result for AAUGCAUUGUGAACCCAUUTT against GNGT2 reads -0.289; that for GGCUGGAUGUCAUUGAGAATT against SRGAP3, -0.0961; that for GCCUGACCAUCUCCAUUGUTT against USH1C, -0.164.

As to GUAGGAUUGUUUAGUGUAATT against CACNA1D, the median seed-adjusted z-score is -0.0856. For CCAUCGUGGUAGAUCCGUUTT against CBL, the median seed-adjusted z-score was -0.417. The result for GGAAUAUGAGGUGACCGUUTT against IL17RA reads -1.29 (active); that for CAGACUUAUUGUAACAAGATT against ENPP3, 0.66; that for CCAUGAUCCUGAUAGGCAATT against PLAT, 0.246. As to GCACGGAAUUUGAACAGUATT against SOX17, the median seed-adjusted z-score is -0.46.

As to CAUCAGCACUAGCACCUCATT against ZNF213, the median seed-adjusted z-score was 1.37 (active).

Consider GCACCUUCCUGCUAAGAUUTT against STAT3, for which the median seed-adjusted z-score was 0. Take CUGAUUCAAGAGAAGAUUATT against SMARCAL1: the median seed-adjusted z-score was -0.145. CGACAGGGUAUCCAACUAATT against WASL: the median seed-adjusted z-score is 0.143. On to CCAUGAAUUCUUACUUUUATT against VAC14, for which the median seed-adjusted z-score is 0.0825. In the case of ACACAGCUGUUGUACCUCATT against MAP4, the median seed-adjusted z-score was 1.67 (active).

With GCAGAGAACUGGUUCCGAATT against ZNF512B, the median seed-adjusted z-score was 0.212. The result for CAUUCGUUCUUACAAGGAATT against FMNL3 reads 0.481; that for GAAUUACAGUGACAGUUCATT against AP3M1, 0. Turning to AGGGCUAUCUGGUAUCUGUTT against SNRPF, the median seed-adjusted z-score was -2.66 (active). The result for GCUAAAGAGAGAUAUGGAATT against DARS reads 0; that for AUAAAUUCCUGAUUGCUAATT against CXCL6, 0.802; that for GACCUGCCGUGAUAUCGUUTT against PSMA3, -0.81. As to GGACCUAUUCGUCAAAUCATT against SF3B14, the median seed-adjusted z-score was -1.26 (active). The result for GAGAUGCGCAAAUUCACUCTT against IP6K2 reads -0.193. As to CUGUCCGUAUGAUUACAAATT against ZFAND5, the median seed-adjusted z-score was 0.0289. With GGACAUGAACCAUACGAAUTT against PRPF8, the median seed-adjusted z-score is -1.54 (active). With CCAAGAAACUAACACGCUATT against PFKFB2, the median seed-adjusted z-score is 0.311.

On to CUAAAGAGGUCAACAUUGATT against RGS16, for which the median seed-adjusted z-score is 0. Take CCACAUUUGUGACGCAAAATT against TPSAB1: the median seed-adjusted z-score is 0.197. Turning to CAGUCGGAUCCAGAGCUGATT against GCHFR, the median seed-adjusted z-score is -0.559. Take GGAGAGAGCUCUCACAUCUTT against PPT1: the median seed-adjusted z-score was 0.727. GAACUGUGCUGAUGUGAAATT against PATE1: the median seed-adjusted z-score was 1.21 (active). The result for CGGGUUUCAUCAAAGUGCATT against RASSF5 reads 0.11. In the case of GGGACCAUCCUGUUCUUCATT against KCNK12, the median seed-adjusted z-score is 1.04 (active).

On to GCAGGGCAUUUAUGGGACATT against KRT79, for which the median seed-adjusted z-score is 0.338. The result for CCCUCAUCAAGAACUUUCATT against S100A14 reads 0.0172; that for CAACCAGACUAUUCGGACATT against PPP1R10, 1.41 (active).

As to GCAGCUAUUUGUCUCCGAATT against USP43, the median seed-adjusted z-score was 0. The result for CCAACGAACUCCUUACUUATT against SCP2 reads 0.413. On to CGCAGGUUCUACCAGAUGATT against HS3ST6, for which the median seed-adjusted z-score is 0. In the case of GUGCUUUGGUGGUACUAUUTT against ELOVL2, the median seed-adjusted z-score was -0.456. On to GAGUGAUUCUAGCCUCUAATT against SEC61A1, for which the median seed-adjusted z-score was 0.312. The result for GGUUGCCCAUCUUACUCUATT against ZNF470 reads -1.26 (active); that for UCCCGGGAAUUAAAACUUATT against EPHA6, 0.0445.

In the case of GGGUGAUCGAGGACCCAAATT against COL8A1, the median seed-adjusted z-score is -0.848. Turning to GCCUGUGACUCAUACUGGATT against ELF5, the median seed-adjusted z-score was -0.45.

Turning to AGAGGUCCUUCAAAACAGATT against ENTPD6, the median seed-adjusted z-score was 0.438. The result for GAAGAACUCGAUCAGCUAATT against MYH4 reads -1.8 (active). The result for GGAAGUACCUGAGUGUGCATT against MTCH1 reads 0; that for CAAGAAAACCAGAAUGGAATT against SERPING1, -0.244; that for GUAUCGAAGUGGAGACAAUTT against NELL1, -0.466. For the sequence GCAUGAGUGCUAUCAGAUATT against PIPOX, the median seed-adjusted z-score was 1.06 (active). The result for CGACACUUUCUAUCGACAATT against UBA3 reads 0.605; that for ACAUCAACGUGGAACGAGATT against EIF4A1, -1.05 (active). As to GAUCAAGACUCUGCGCCUATT against HAND1, the median seed-adjusted z-score was 0.161. On to GAUGGGACAUCGUUGCUCATT against OASL, for which the median seed-adjusted z-score was 1.02 (active). Then GACUAAAGAUUCAGAUAAATT against TRIM13, with 0.712.

For the sequence GGAGCAGUAUUGACAACAATT against NUFIP1, the median seed-adjusted z-score is -0.673.

Turning to CACCCACCGCCACAAUAAATT against BSG, the median seed-adjusted z-score is 0.211. Take CAAUGUUAGGAGUCAGUCATT against ACTL6A: the median seed-adjusted z-score was 1.11 (active). As for GCUCAGUAUUUAAACAUCATT against COL9A2, the median seed-adjusted z-score is 0.0208.

For the sequence GGUCUAACUCAAUAAUGGATT against REV3L, the median seed-adjusted z-score is 0.062. The result for GAAUGAUCGUGAUCCUCGUTT against AHCTF1 reads -0.501; that for GGAUGACAUUAGCAGGUAUTT against ERCC6, 0.0421. On to GGAGCUACUUUGACUCACUTT against KCNK13, for which the median seed-adjusted z-score is -0.0924.

With GGUAUAAACGCGUCCAGCATT against MAFB, the median seed-adjusted z-score is 0.674. Consider CACAGAUCAUUAUCUAAAUTT against LONP2, for which the median seed-adjusted z-score is 1.52 (active). The result for CGAAAACUGAUACACUUGATT against KSR2 reads -0.371; that for GAGAAGAAGUUCUUAAGGATT against ALKBH8, -0.487. With AGUGCAAAAACGUGCUGAATT against AURKAIP1, the median seed-adjusted z-score was 0.067. For GGCUAAUCGUGAACCGGAATT against DOCK8, the median seed-adjusted z-score is 0.243. GAAGCAGUGCCAAUGAACATT against TCEB2: the median seed-adjusted z-score was 1.28 (active).

As for GCACCUUUGUGACCUAUGATT against KIF9, the median seed-adjusted z-score is 0.

GAACCAUCUCAAUACUAUUTT against DACH2: the median seed-adjusted z-score is -0.00102.

For GGCUUGAUAUUUGACAGAATT against BBOX1, the median seed-adjusted z-score was 0.152. Then GCACUAGCAGAGUCCGAAATT against OPRK1, with -1.08 (active); and CGAGGAGCUGAAUUCCCAATT against SLC9A3R1, with -0.418. In the case of CGCUCACUGUUCUUCGGCUTT against RAD9A, the median seed-adjusted z-score was -0.0564. On to GGAACUAGAUGUCAUGUAUTT against VILL, for which the median seed-adjusted z-score was 0.518. The result for GGACUACAGCGGACAAGGATT against WDR1 reads -0.457; that for CGAUCGAGUGGAUGAAGAATT against MMP24, -1.28 (active); that for GCCCAUUAAUAUUAUAGGUTT against LAP3, 0.0175. For CCAGGUCUCGAAAACCAAATT against EN2, the median seed-adjusted z-score was 0.319. Then AGAUACUGGUAUUGCUCGATT against SNRPB, with -3.17 (active); and GGCAAAAACUGUGAAUUAUTT against F10, with -0.0033; and AGAUGUGAAGCUCAAAUUATT against ETV7, with -0.00772.

Take GCUGGUUAGGAACCGCUCATT against ZNF579: the median seed-adjusted z-score is -0.0604. Regarding GUGGUGGGCUUAUCCUCUATT against NRXN3, the median seed-adjusted z-score is 0.897. GGUCAUAGGUUUUGGAUCUTT against HIATL1: the median seed-adjusted z-score was 0.327. Then CGGCCUUGAUAAACUGAAATT against SNAPC3, with -1.72 (active); and CCGCGAUCAUAGACCUAGATT against FOXO4, with -0.0576. Take CAGCUUCGAUAUAAGGAAATT against MYST2: the median seed-adjusted z-score was -1.46 (active). As to CCACGUUCACCAAGAUCUUTT against RBM38, the median seed-adjusted z-score is 0.0358. With CCACUUCUCCACACCUUGATT against NR4A1, the median seed-adjusted z-score was -0.207.

On to GCGGUACUUUGAGCAGUUATT against P4HA2, for which the median seed-adjusted z-score is 0. The result for UGGUCGUUAUGGUCCUAUATT against FUSIP1 reads 0.865; that for UCUCUUCAAUAUGUAUUUATT against HOXC9, 0.395. As to CCAUUAACGAGCUGCUUAATT against PLK1, the median seed-adjusted z-score was -2.57 (active).

Consider GCUCCAAAUUGGUUGUAUUTT against PRKAG1, for which the median seed-adjusted z-score was 0.431.

With CGAAUUCAGGUCAACAAUATT against TRERF1, the median seed-adjusted z-score was -0.0952. The result for GCGGCUAACAGGAUAUGUATT against ACTN2 reads 0.165. Then GGGUCAAGAUCGAGGAUAATT against MYOM3, with -0.012; and GAUGAAGAAUGAUAAGUCATT against HNRNPC, with -2.15 (active); and GAUACUCGUAUUAAGCCUATT against USP32, with 0.484.

On to CAGCUUAAUUUUUACGCAATT against IPMK, for which the median seed-adjusted z-score was -0.00138. Then CCACGAUCGUUCACAAGGATT against KCTD4, with 0.649; and GCACCUUGCAGGAUUGGAATT against PEAR1, with 0.071; and GCUUUGUCACAUAACGUGATT against SLC38A2, with -1.04 (active).
